Screening data from PubChem BioAssay.
NPC1 prom act: activators of NPC1 promoter; Potency, µM (highest dose often 9.22 µM), without a hit: at the highest dose activation, hits mostly activators; Huh7 NPC1 promoter luciferase reporter, 24 h; actives 2.4% (n = 320,000); further: % of control where 0% means no effect; nearly all actives have a fitted effect of over 60% in size
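Cells: Huh7 expressing luciferase under the NPC1 promoter, 1500/well. Seeded 2 h, compound added, incubated 24 h at 37 °C. Luciferase reagent, 10 min ambient, then luminescence.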
ELG1 genotoxic: induces genotoxicity in HEK293T cells with luciferase-tagged ELG1. HEK293T ELG1-luciferase reporter, luminescence, 16 h. actives 1.3% (n = 330,000). Potency, µM (doses to about 46 µM), for inactives: at the highest dose activity change, positive = activation, hits mostly activators; further: % of control where 0% means no effect; nearly all actives have a fitted effect of over 60% in size
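Reporter readout depends on ELG1 protein level, which increases with genetic stress. After 16 hr compound exposure at 37 °C, luciferase activity was quantified using ONE-Glo.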
FLuc counter: inhibits or activates purified firefly luciferase, miR-21 counter-screen; purified FLuc, Km substrates, luminescence inhibition; P08659; Potency, µM (top dose mostly 57.5 µM), for the others: at the top dose activity change, negative = inhibition, hits mostly inhibitors; actives 6.9% (n = 360,000);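 further: plate controls were vehicle for no effect and reference inhibitor for full effect; nearly all actives have a fitted effect of over 55% in size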
Target sequence (P08659 whole entry, looked up): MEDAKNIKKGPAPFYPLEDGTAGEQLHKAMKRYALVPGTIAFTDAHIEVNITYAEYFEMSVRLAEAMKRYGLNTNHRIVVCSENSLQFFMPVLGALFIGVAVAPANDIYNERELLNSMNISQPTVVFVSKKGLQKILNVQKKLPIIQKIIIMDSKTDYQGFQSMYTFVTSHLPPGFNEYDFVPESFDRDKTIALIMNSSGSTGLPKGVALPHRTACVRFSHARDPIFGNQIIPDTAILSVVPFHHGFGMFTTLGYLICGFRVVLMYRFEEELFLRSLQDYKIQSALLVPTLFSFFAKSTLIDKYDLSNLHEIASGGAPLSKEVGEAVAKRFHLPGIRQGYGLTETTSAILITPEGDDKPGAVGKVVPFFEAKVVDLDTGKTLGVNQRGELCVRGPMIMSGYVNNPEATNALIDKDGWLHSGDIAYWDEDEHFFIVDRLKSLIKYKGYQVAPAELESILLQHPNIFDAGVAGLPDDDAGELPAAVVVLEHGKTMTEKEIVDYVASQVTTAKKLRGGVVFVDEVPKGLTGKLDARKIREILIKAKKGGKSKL
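Purified P. pyralis luciferase, 10 nM final, with Km-level 10 uM D-luciferin and 10 uM ATP in 50 mM Tris acetate pH 7.5, 10 mM Mg acetate, 0.01% Tween-20, 0.05% BSA; 6-point qHTS titration about 60 µM downward; luminescence read.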
Rab9 prom act: activates the Rab9 promoter; Huh7 Rab9 promoter-luciferase reporter, luminescence, 24 h; Potency, µM (titrated, usually from 9.22 µM), inactives show at the highest dose activation, negative = inhibition, actives largely listed as activators; actives 2.8% (n = 320,000); AID 485297; further: % of control where 0% means no effect; nearly all actives have a fitted effect of over 60% in size
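Rab9 promoter-driven luciferase in stably transfected Huh7 cells; 1500 cells/well rested 2 h, exposed to compound in DMSO for 24 h at 37 °C, 5% CO2. Luminescence read 10 min after adding luciferase reagent at ambient temperature.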
SMN2 splice enh: SMN2 splice variant enhancement. AID 1458. Potency, µM (doses to about 46.1 µM), for inactives: at the top dose activity change, positive = activation, most hits filed as activators. HEK293 SMN2-luciferase splicing reporter, luminescence, 30-36 h. actives 2.8% (n = 210,000); further: % of control where 0% means no effect; nearly all actives have a fitted effect of over 55% in size
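HEK293 cells carry an SMN2 minigene-luciferase reporter in which exon 7 inclusion puts luciferase in frame. Cells were seeded at 2000 cells/well, attached for 10-12 hours, then exposed to compounds for 30-36 hours at 37C before ONE-Glo luminescence.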
p53 reactivation: re-activators of mutant p53; actives 0.063% (n = 320,000); H1299 p53-A138V BP100-luciferase reporter, luminescence, 24 h; AID 504706; Potency, µM (highest dose often 92.2 µM), for the others: at the top dose activity change, positive = activation, usual class: activators; further: % of control where 0% means no effect; nearly all actives have a fitted effect of over 45% in size
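p53-null H1299 cells stably carrying temperature-sensitive p53-A138V and a BP100-luciferase reporter were pinned with compounds (4-point, 1:5 series) and held 24 hrs at 37 deg C. Luminescence was read 10 min after detection reagent.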
Numbers without * were called inactive; u = inconclusive; x = no result shown; [ ] = another dose, or the depositor's remark. The list is not random: actives were taken first. Their share in the collection is about 7.4%. The call rests on the fitted dose curve; in most records, active means well fitted curve in the direction sought with a large enough effect; inconclusive means small, poorly fitted or top-dose-only effect, or another doubt; inactive means no such curve, though single readings can be large; an effect the other way counts as inactive or inconclusive. Potency means the concentration at half of the fitted maximal effect.

SMILES | NPC1 prom act | ELG1 genotoxic | FLuc counter | Rab9 prom act | SMN2 splice enh | p53 reactivation
COc1ccc(N(C)C(=O)c2cc3c(s2)-c2ccccc2OC3)cc1 | x | x | u | x | -24% | x
CCCc1[nH]n(-c2nc3ccccc3s2)c(=O)c1C=NCCCOC | 13% | 7% | -16% | 5% | x | 5%
COc1ccc(-c2nnc(-c3ccccc3O)o2)cc1 | u | u | 2.4µM* | u | x | u
CC1CCN(S(=O)(=O)c2ccc3nc(Nc4cccc(F)c4)ccc3c2)CC1 | x | x | 0% | x | x | x
CC1=NN(C(N)=S)C(=O)C1N=Nc1ccc(O)cc1 (stereo not given) | -11% | 9% | 27µM* | 2% | x | 4%
CCc1ccc(S(=O)(=O)Nc2ccc(-c3ccc(N4CCCC4)nn3)cc2)cc1 | x | x | 1% | x | x | x
O=C(Nc1nnc(C2CCCCC2)s1)c1ccco1 | 4µM* | u | u | 2µM* | u | u
CN(C)S(=O)(=O)c1ccc(C(=O)Nc2nc3ccccc3[nH]2)cc1 | u | u | u | u | 11µM* | 3%
CCOCCOC(=O)COc1ccc2c(-c3ccccc3)cc(=O)oc2c1 | -1% | 1% | u | -2% | 4% | -1%
C=CCOc1ccc(/C=N/Nc2ccccn2)cc1OC | 3.5µM* | u | 5.4µM* | u | 11µM* | 10%
CCOc1ccc(Nc2nc(-c3cccc(Cl)c3)c3c(n2)-c2ccccc2OC3)cc1 | x | x | 12µM* | x | x | x
CCOC(=O)c1c(NC(=O)c2ccc(S(=O)(=O)N3CCC(C)CC3)cc2)sc2c1CCN(CC)C2 | x | x | -2% | x | x | x
COc1cc(/C=N/Nc2ccccn2)cc(OC)c1O | -6% | -9% | 12µM* | 4% | 19% | 9%
CCCOc1cccc(C(=O)Nc2ccc(Br)cc2F)c1 | u | u | 2.7µM* | u | 13µM* | u
C=CCn1c(=NC(=O)c2ccco2)sc2cc(C(=O)OCC)ccc21 | 12% | 9% | -1% | -1% | -8% | u
N#Cc1ccccc1NC(=O)c1cc2c(=O)n3ccccc3nc2s1 | x | x | -5% | x | 12% | x
CCOc1ccccc1CNC(=O)C1CCCN(c2ncnc3onc(-c4ccc(F)cc4)c23)C1 (stereo not given) | x | x | -9% | x | x | x
CCCCn1c(-c2ccccc2)cnc1SCC(=O)NCCc1ccc(OC)c(OC)c1 | -2% | 4% | 17µM* | 2% | 28% | 21%
CCN1c2ccccc2-c2nc(SCC(=O)Nc3cc(F)ccc3F)ncc2S1(=O)=O | x | x | 1% | x | x | x
NS(=O)(=O)c1ccc(N=NN2CCCCC2)cc1 | u | 11% | 17µM* | u | x | 18%
Cc1ccc(N(CC(=O)NCCSc2ccccc2)S(=O)(=O)c2ccc(F)cc2)cc1 | x | x | 3% | x | -40% | x
CCC(C)NC(=O)C1(O)c2cc(Br)ccc2NC(=O)N1c1cccc(OC)c1 (stereo not given) | -2% | -3% | -1% | -4% | x | 7%
Cc1cc(C)c(OCC(=O)Nc2nnc(-c3ccco3)o2)c(C)c1 | -3% | -9% | u | -7% | 7% | -3%
COc1cc(/C=N/N=C2/C(=O)Nc3ccccc32)cc(OC)c1O | -1% | 2% | 17µM* | -1% | 20% | -19%
Cc1ccc(C)c(NC(=O)Cn2nc(C)c3nn(-c4ccc(Cl)cc4)c(C)c3c2=O)c1 | x | x | 1% | x | x | x
SMILES | NPC1 prom act | ELG1 genotoxic | FLuc counter | Rab9 prom act | SMN2 splice enh | p53 reactivation
Cc1ccc(-c2nc3sc(C(N)=O)c(N)c3c3c2CCCC3)cc1 | -6% | -6% | 0% | -6% | 10% | -10%
O=c1oc2ccccc2cc1-c1nc2ccccc2o1 | 3.5µM* | u | 3µM* | 2.8µM* | u | 12%
CCNC(=O)c1cnc2c(-c3ccccc3)c(C)nn2c1C | x | x | 7% | x | x | x
CC1(S(=O)(=O)O)CC(=O)c2ccccc2C1=O (stereo not given) | 1% | -6% | 2% | 4% | x | -9%
O=C(COC(=O)c1cnccn1)c1ccc(Cl)cc1 | -5% | 2% | 19µM* | 0% | 3% | 4%
CCOc1ccccc1NC(=O)c1ccccc1-c1nc(-c2ccccc2OC)no1 | 2% | -18% | 11µM* | 6% | x | -3%
CC(C)(C)NC(=O)c1cccc(NC(=O)CSc2ccc(Cl)cc2)c1 | 1% | -4% | 11µM* | -6% | -18% | 7%
Cc1cc(C(=O)Nc2sc3c(c2C#N)CCC(C)C3)no1 (stereo not given) | 1.8µM* | 2.1µM* | 2.7µM* | 2µM* | 14µM* | u
CC(C)(C)c1ccc(C2=NC(C)(C)N(CC(=O)Nc3ccc(F)c(F)c3)C2=O)cc1 | x | x | -13% | x | 15% | x
COc1ccc(Nc2ncccc2C(=O)O)cc1 | u | 15µM* | 15µM* | u | -7% | u
Cn1c(COc2ccccc2)nnc1SCC(=O)Nc1ccc(N2CCOCC2)cc1 | 10% | 13% | u | 2% | x | 5%
Nc1c(-c2ccc(Cl)cc2)cnc2c(-c3ccccc3)cnn12 | 0.32µM* | 1.6µM* | 0.48µM* | 1.3µM* | x | 34%
O=[N+]([O-])c1ccccc1/C=C/c1ccc2ccccc2n1 | 3.5µM* | u | 2.1µM* | 4µM* | x | u
COc1cc(/C=N/n2cnc3c(sc4nc(C)cc(C)c43)c2=O)ccc1O | -3% | 6% | -14% | 1% | x | -1%
Cc1ccc(S(=O)(=O)NCc2nc(-c3ccccc3)no2)cc1 | -3% | -4% | 1% | 0% | x | -3%
CCC(C(=O)Nc1cc(OC)ccc1OC)n1nc(-c2ccccc2)c2c(c1=O)CCCC2 (stereo not given) | x | x | -14% | x | -42% | x
Cc1ccccc1Nc1c(-c2ccc(N3CCOCC3)cc2)nc2ccccn12 | x | x | 0.24µM* | x | 11µM* | x
CC(C)n1nnnc1SCC(=O)c1ccc2c(c1)OCCO2 | 3.5µM* | 11% | 4.8µM* | 3.5µM* | -9% | 3%
CCCN1C(=O)/C(=C\C=C2/Sc3ccccc3N2CC)SC1=S | -3% | -2% | -17% | -2% | -12% | 2%
Cc1ccc(Nc2ncnc3sc(C)c(C)c23)cc1 | 0% | u | 21µM* | 29% | u | -6%
O=C(C[n+]1cc(-c2ccc(F)cc2)n2c1CCC2)N1c2ccccc2Sc2ccccc21 | u | u | 2.4µM* | 2.8µM* | 76% | u
c1ccc2c(CN3CCN(Cc4c[nH]c5ccccc45)CC3)c[nH]c2c1 | x | x | x | x | 1%[9.22 µM] | x
COc1ccc(C)cc1-n1nnnc1SCC(=O)c1ccc2c(c1)OCCO2 | 4% | -4% | 17µM* | 5% | -1% | 12%
Cc1c(Cl)ccc2sc(N3CCN(C(=O)CCS(=O)(=O)c4ccc(F)cc4)CC3)nc12 | x | x | -16% | x | x | x
Cc1cc(C(F)(F)F)n2nc(-c3ccc(Br)cc3)cc2n1 | x | x | 4% | x | 0% | x
